# Experimental data published in PMC4336329 (PLoS ONE, 2015).
# In all, about 310,000 compounds went through this assay and about 14,000 (4.5%) showed an effect of 50% or more. The effect is printed as a negative number. For the sample, strong results were picked, then their nearest neighbours and some compounds at random.
# Biological target: human ether-à-go-go-related gene (hERG) potassium channel (human, UniProt Q12809)
# Test: primary screen, population patch clamp on CHO cells stably expressing hERG; higher = less effect of the substance
# 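Note: peak tail current of the secondary pulse compared with the same well before compound.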
# Sequence of human ether-à-go-go-related gene (hERG) potassium channel (Q12809 whole entry, looked up): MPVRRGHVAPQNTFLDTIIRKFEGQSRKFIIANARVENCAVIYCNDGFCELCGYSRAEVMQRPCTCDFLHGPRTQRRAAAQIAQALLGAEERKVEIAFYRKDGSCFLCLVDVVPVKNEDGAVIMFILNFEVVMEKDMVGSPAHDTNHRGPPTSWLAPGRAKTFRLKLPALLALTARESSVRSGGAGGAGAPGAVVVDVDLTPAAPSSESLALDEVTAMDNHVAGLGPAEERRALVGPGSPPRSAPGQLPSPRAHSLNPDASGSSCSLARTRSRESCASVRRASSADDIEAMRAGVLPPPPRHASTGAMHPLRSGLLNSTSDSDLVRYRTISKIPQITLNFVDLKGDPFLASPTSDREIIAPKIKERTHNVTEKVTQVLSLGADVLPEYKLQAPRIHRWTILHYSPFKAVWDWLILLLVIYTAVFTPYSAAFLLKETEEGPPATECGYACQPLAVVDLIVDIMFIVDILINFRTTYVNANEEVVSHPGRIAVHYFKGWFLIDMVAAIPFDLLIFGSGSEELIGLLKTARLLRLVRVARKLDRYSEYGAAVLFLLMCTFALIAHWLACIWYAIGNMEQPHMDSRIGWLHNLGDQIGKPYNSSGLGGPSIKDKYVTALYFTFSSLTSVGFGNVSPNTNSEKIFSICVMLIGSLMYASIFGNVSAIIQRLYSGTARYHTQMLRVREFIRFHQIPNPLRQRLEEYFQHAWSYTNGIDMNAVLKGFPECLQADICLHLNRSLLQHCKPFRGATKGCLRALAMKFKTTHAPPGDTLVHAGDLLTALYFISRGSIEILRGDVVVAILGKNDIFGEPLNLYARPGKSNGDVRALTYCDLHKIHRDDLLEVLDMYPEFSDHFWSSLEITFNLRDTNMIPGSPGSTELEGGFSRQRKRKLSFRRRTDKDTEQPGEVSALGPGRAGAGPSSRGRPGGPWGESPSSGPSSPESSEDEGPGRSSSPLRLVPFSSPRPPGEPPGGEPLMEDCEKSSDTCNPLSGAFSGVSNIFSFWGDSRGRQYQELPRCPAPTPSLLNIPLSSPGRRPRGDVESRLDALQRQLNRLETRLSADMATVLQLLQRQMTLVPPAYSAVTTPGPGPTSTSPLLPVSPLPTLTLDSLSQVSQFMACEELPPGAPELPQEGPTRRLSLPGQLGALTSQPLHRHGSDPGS
row,Compound,"hERG current change (%, negative = inhibition) at 10uM [%]"
1,C=CCc1ccccc1OCC(O)CN1CCN(c2ccccc2OC)CC1.Cl (stereo not shown),-75.2
2,CC1(C)C(=O)Nc2ccccc2N1C(=O)COC(=O)Cc1c(F)cccc1Cl,-50.1
3,O=C(Nc1cccc(F)c1)N1CC=C(c2ccc(Cl)cc2)CC1,-13.8
4,C=CCn1c(Cc2cccs2)nnc1SCC(=O)NCc1ccco1,-1.47
5,O=C(CSc1ccccc1)OCC(=O)N1CCN(C(=O)c2ccco2)CC1,-27
6,CCOC(=O)C1(Cc2ccc(Cl)cc2)CCN(C(=O)c2cnc(C)cn2)CC1,-57.1
7,CCn1cc(CN2CCC(n3nccc3NC(=O)CCOc3ccccc3)CC2)c(C)n1,7.84
8,Cc1c(NC(=O)c2ccc(F)cc2)c(=O)n(-c2ccccc2)n1C,11.2
9,CC(=O)c1ccc(C(=O)NC2CCCN(Cc3ccc(Cl)cc3)C2)s1 (stereo not shown),-66.4
10,CCNc1nc(Oc2ccc(C(=O)OCC)cc2)nc(N2CCOCC2)n1,-6.59
11,Cc1cc(C(=O)CSc2cccc[n+]2[O-])c(C)n1-c1ccccc1,13.9
12,CCCn1c(=O)c(Cc2ccccc2)c(O)c2ccccc21,1.06
13,O=C(O)c1ccccc1C(=O)NC1CCN(c2nccc(C(F)(F)F)n2)CC1,9.16
14,CCOC(=O)C1CCN(S(=O)(=O)Cc2ccc(Cl)cc2)CC1,1.25
15,CNC(=O)CCc1[nH]c2ccccc2c1Sc1ccccc1,4.85
16,O=C(CN1CCCCC1)NCC(=O)Nc1ccc(Br)cc1C(=O)c1ccccc1,-79.1
17,CC1=C(C(=O)OCC(Cl)(Cl)Cl)N2C(=O)C(NC(=O)Cc3ccccc3)C2SC1 (stereo not shown),15.5
18,COC(=O)Cc1c(O)ccn(CCc2ccccc2)c1=O,51.2
19,Nc1cc(C(=O)OCC(=O)N2CCOCC2)ccc1Cl,17.8
20,O=C(COC(=O)c1cccs1)Nc1cccc(Cl)c1,10.2
21,O=C(NCCN1CCN(c2ccccc2)CC1)c1cccn2c(=O)c3ccccc3nc12,-63
22,O=C(CSc1cccc2cccnc12)N/N=C/c1cccc(O)c1,2.95
23,Cn1c2ccccc2c2nnc(NN)nc21,12.2

row,Compound,"hERG current change (%, negative = inhibition) at 10uM [%]"
1,C(=NCCCN1CCOCC1)c1ccc2c(c1)OCO2,15.7
2,COC(=O)c1ccccc1NC(=O)CSc1nnc(-c2cccnc2)o1,-6.93
3,O=C(CN1C(=O)S/C(=C\c2cccc(Cl)c2)C1=O)NCCCn1ccnc1,-51.2
4,COC(=O)C1=C(N)Oc2cc(C)n(CC3CCCO3)c(=O)c2C1c1ccc(Cl)c(Cl)c1 (stereo not shown),3.95
5,CN(C)c1nc2c(c(=O)[nH]c(=O)n2C)n1CCCc1ccccc1,-19.1
6,CC(Oc1ccccc1)C(=O)NC1CCN(Cc2ccccc2)CC1 (stereo not shown),-26.8
7,CC(NCC(O)COCc1ccc(Cl)cc1)c1ccccc1.Cl (stereo not shown),-43.1
8,COc1cccc(C(=O)N2CCC(n3nccc3NC(=O)CCOc3ccccc3)CC2)c1,-0.0371
9,C=CCOC(=O)C1=C(C)NC(=S)NC1/C=C/c1ccccc1 (stereo not shown),-4.63
10,CCOc1ccc(N(CC(=O)Nc2ccccc2C(=O)N2CCOCC2)S(=O)(=O)c2ccc(F)cc2)cc1,-30.5
11,Cc1ccc(S(=O)(=O)c2cnc(-c3ccccc3)nc2N2CCN(C)CC2)cc1,-49.1
12,COc1ccc(OC)c(NC(=O)C2CCCN(S(=O)(=O)c3ccc(-n4cnnn4)cc3)C2)c1 (stereo not shown),-12.5
13,O=C(c1cn(Cc2ccccc2)c2ccccc12)C1CC1,7.67
14,O=S(=O)(Nc1ccc(-c2ccc3nncn3n2)cc1)c1ccc(Cl)s1,-19.2
15,O=C(O)CCCC(=O)Nc1ccc(N=Nc2ccccc2)cc1,14.5
16,CN(Cc1ccccc1OCCO)CC1CCCN(CCc2ccc(Cl)cc2)C1 (stereo not shown),-66.9
17,N#CCCN(Cc1cccnc1)C(=S)Nc1ccc(OC(F)F)cc1,-78.2
18,Cc1ccc2nc(SCC(=O)Nc3cccc([N+](=O)[O-])c3)[nH]c2c1,-11.7
19,CCOc1ccc(NC(=O)CCN2CCN(c3ccccc3F)CC2)cc1,-20.2
20,C=CCSc1nc(N)c(C#N)c(-c2ccc(C)cc2)c1C#N,4.13
21,CC(=O)N1N=C(c2ccc(Cl)cc2)CC1c1ccc([N+](=O)[O-])cc1 (stereo not shown),11.8
22,COc1ccc(N2CCN(C(=S)NC(=O)c3cccs3)CC2)c([N+](=O)[O-])c1,-47.8
23,C/C=C/c1ccc(OCC(=O)Nc2ccncc2)c(OC)c1,-14.9

row,Compound,"hERG current change (%, negative = inhibition) at 10uM [%]"
1,Cc1ccc2cc(CN(CC3CCCO3)C(=S)NCc3ccco3)c(=O)[nH]c2c1C (stereo not shown),-40.8
2,O=C(Nc1ccc(Cl)cn1)C1CCCN(c2ncnc3c2nc2n3CCCCC2)C1 (stereo not shown),-57.7
3,COc1ccccc1Cc1nc(-c2cccnc2)no1,14.8
4,Cc1ccc(CN2CCN(Cc3cccc(C)n3)CC2CCO)cc1 (stereo not shown),-40.2
5,CC1(C)C(N(O)C(=O)Nc2ccc(Cl)cc2)N(c2ccc(Cl)cc2)C(=O)N1CC(=O)NN (stereo not shown),-14.6
6,CC(C)CCn1c(CN2CCN(Cc3ccccc3)CC2)nc2c1c(=O)[nH]c(=O)n2C,-17.6
7,COC(=O)c1cc2c(ccn2-c2ccc(F)cc2)n1Cc1cccc(OC)c1,0.0373
8,CCN(CC)C(=O)C1CCCN(c2ccc([N+](=O)[O-])cc2/C=N/NC(=O)c2cccc([N+](=O)[O-])c2)C1 (stereo not shown),-55.3
9,CCN(CC)C(=O)Cn1c(=O)n(CCC(=O)Nc2ccc(F)cc2)c(=O)c2sccc21,14.9
10,CCn1c(SCC(=O)Nc2ccc(OC)cc2)nnc1-c1ccco1,-22.3
11,O=C(NCC1CCCO1)C(c1ccncc1)N(Cc1cccs1)C(=O)Cn1nnc(-c2ccc(F)cc2)n1 (stereo not shown),-60.1
12,CN1CCCN(C(=O)COc2ccc(Br)cc2)CC1,-17.3
13,CCOC(=O)c1c(CN2CCN(C)CC2)n(C)c2cc(Br)c(OC)cc12,-50.4
14,CCC(C)n1c(-c2cccc(S(=O)(=O)N(CC)CC)c2)n[nH]c1=S (stereo not shown),26.6
15,CC(C)(C)c1ccc(NC(=O)COc2ccc(-n3ccnc3)cc2)cc1,-56.5
16,CC(Cc1ccccc1)[n+]1cc(/N=C(\[O-])Nc2ccccc2)on1 (stereo not shown),-17.4
17,CC(C)CSc1nsc(N)n1,23.1
18,Cc1cccc(-c2nc(CSCC(=O)NCCCN3CCOCC3)c(C)o2)c1,-11.3
19,CCCOC(=O)c1ccc(Oc2c(-c3ccc(O)cc3O)n[nH]c2C)cc1,-2.68
20,COCCCN1CN(Cc2ccccc2)CNC1=S,5.46
21,Cc1nc2cc(NC(=O)Nc3cccc4ccccc34)ccc2n1C,2.53
22,CC(OC(=O)c1ccccc1C(=O)N(C)c1ccccc1)C(=O)Nc1ccc(C(N)=O)cc1 (stereo not shown),-4.36
23,Cc1ccc(OCC(=O)N2CCN(S(=O)(=O)c3ccc(Cl)cc3)CC2)c([N+](=O)[O-])n1,-48.8

row,Compound,"hERG current change (%, negative = inhibition) at 10uM [%]"
1,Cc1ccc2c(c1)C(c1ccc(F)cc1)N(C(=O)c1ccccc1Br)CC(=O)N2 (stereo not shown),-16.1
2,COCCCn1cc(C(=O)c2cc(OC)ccc2OCC(=O)Nc2cc(C)on2)cc(C#N)c1=O,-53
3,CCN(CC)CCNC(=O)c1ccc(CS(=O)(=O)c2ccccc2C)o1,-24
4,CCc1nn2c(=O)cc(CSCC(=O)Nc3ccccc3F)nc2s1,11.3
5,Cc1ccc(S(=O)(=O)NC(CC(=O)NCC2CCCO2)c2ccco2)cc1 (stereo not shown),24.9
6,Cc1nc(NC(=O)c2cccnc2Cl)sc1C,4.14
7,c1ccc(-c2noc(-c3ccc4c(c3)OCO4)n2)cc1,-3.33
8,CC(OC(=O)CCC(=O)c1ccccc1)C(=O)Nc1ccc(F)cc1 (stereo not shown),-284
9,CCC(C(=O)Nc1ccncc1)c1ccccc1 (stereo not shown),0.0329
10,CC(C)CNC(=O)CCc1nc(-c2ccccc2)no1,10.4
11,COc1ccc(N(CC(=O)N2CCN(Cc3ccc4c(c3)OCO4)CC2)S(=O)(=O)c2ccc(F)cc2)cc1,-84.6
12,O=C(NC1CCCc2ccccc21)C1CCN(c2c3c(nc4ncnn24)CCC3)CC1 (stereo not shown),-31.3
13,COc1cccc(C2CC(c3ccccc3Cl)n3nc(N)nc3N2)c1 (stereo not shown),-9.01
14,Cc1cccc(NC(=O)CSc2nc(=O)n(CCN3CCOCC3)c3c2CCCC3)c1C,-23.6
15,O=C(Oc1cccc([N+](=O)[O-])c1)C1CCN(C(=O)c2ccc(F)cc2)CC1,-41
16,COc1ccc(S(=O)(=O)N2CCCCCC2)cc1C(=O)N(C)Cc1ccccc1F,-53.2
17,Cc1cc(C(=O)Nc2ccc3ccccc3c2)oc1C,-68.1
18,COC(=O)c1ccccc1NC(=O)CN1CCC(NC(=O)c2ccccc2C)CC1,-39.9
19,NC(=O)c1cc(S(=O)(=O)Nc2cccc(Cl)c2)cs1,-61.2
20,Cc1cccc(C)c1NC(=O)C(NC=O)c1ccc(Cl)cc1 (stereo not shown),0.758
21,COc1ccc(-c2nnnn2C)cc1S(=O)(=O)NCCc1ccccc1,-2.23
22,CC(=O)c1cccc(NC(=O)CN2CCN(S(=O)(=O)/C=C/c3ccccc3)CC2)c1,-53.9
